Screening data deposited in PubChem BioAssay by National Center for Advancing Translational Sciences (NCATS).
Hits are enriched below; roughly 9% of the tested compounds scored in any of these assays.
ALDH1A1 inh: ALDH1A1 (human) enzyme inhibition | actives 7.3% (n = 220,000) | Purified ALDH1A1, NADH fluorescence, propionaldehyde substrate | P00352 | Potency, µM (highest dose often 75.3 µM), inactives show at the highest dose activity, negative = inhibition, actives largely listed as inhibitors; active means well fitted inhibition curve with a large enough effect, not every such curve was filed as active; inconclusive means small, poorly fitted or top-dose-only effect, or another doubt; inactive means no such curve, though single readings can be large or run the other way;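 further: plate controls were no enzyme wells and a reference inhibitor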
Target sequence (P00352 whole entry, looked up): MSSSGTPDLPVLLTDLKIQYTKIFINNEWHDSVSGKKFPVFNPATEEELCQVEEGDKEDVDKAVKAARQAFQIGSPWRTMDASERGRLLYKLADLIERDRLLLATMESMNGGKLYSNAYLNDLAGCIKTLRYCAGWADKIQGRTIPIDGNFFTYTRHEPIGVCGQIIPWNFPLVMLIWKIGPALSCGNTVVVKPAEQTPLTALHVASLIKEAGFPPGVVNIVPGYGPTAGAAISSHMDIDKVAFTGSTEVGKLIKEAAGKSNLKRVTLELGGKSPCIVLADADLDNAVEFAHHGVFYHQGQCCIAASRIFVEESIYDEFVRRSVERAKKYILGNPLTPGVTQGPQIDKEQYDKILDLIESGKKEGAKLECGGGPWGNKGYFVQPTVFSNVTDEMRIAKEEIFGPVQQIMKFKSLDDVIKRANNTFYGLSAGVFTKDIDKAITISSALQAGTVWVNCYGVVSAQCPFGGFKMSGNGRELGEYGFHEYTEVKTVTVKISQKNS
HTT cytoprotect: protects HTT-Q103 PC12 cells, measured by ATP; actives 0.14% (n = 230,000); PC12 HTT-Q103 induced, cytoprotection, ATP luminescence, 40 h; Potency, µM (doses to about 56.4 µM), for inactives: cytoprotection (ATP increase), hits mostly activators; AID 1471; further: % of control where 0% means no effect; nearly all actives have a fitted effect of over 45% in size
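Compounds added alongside 100 nM tebufenozide, which induces toxic Q103 huntingtin exon 1-GFP in stable PC12 cells; surviving cells quantified by luminescent ATP measurement. Medium: phenol red-free DMEM, 5% equine and 5% calf serum.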
LMNA splice mod: LMNA splicing modulation. Potency, µM (series often up to 46.1 µM), without a hit: at the top dose ratio change, negative = inhibition, usual class: inhibitors. HeLa LMNA splicing GFP/RFP minigene ratio, 48 h. actives 0.01% (n = 200,000). AID 1487; active means well fitted inhibition curve with a large enough effect in the signal ratio, with a control signal flat, not every such curve was filed as active; inconclusive means small, poorly fitted or top-dose-only effect, or effect the other way, or a change in a side signal; the % refers to the signal ratio; further: on the % scale 0 is the no-effect control and ±100 the full control effect
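S3 HeLa stable clones carrying a lamin A-EGFP splicing minigene plus DsRed2 were seeded at 600 cells/well in Opti-MEM with 2% FBS, pin-dosed and incubated 48 h at 37°C. Acumen cytometry (488 nm) gave the GFP/RFP total-intensity ratio.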
HttQ103 aggreg: mutant huntingtin aggregation inhibition; AID 1688; PC12 HttQ103-GFP aggregates, Acumen cytometry, 40 h; Potency, µM (highest dose often 46.1 µM), without a hit: top-dose activity change, negative = inhibition, actives largely listed as inhibitors; actives 1.1% (n = 220,000); further: on the % scale 0 is the no-effect control and ±100 the full control effect; nearly all actives have a fitted effect of over 60% in size
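Ecdysone-promoter PC12 model expressing HTT exon 1 Q103 fused to GFP, induced by tebufenozide at 100 nM final. Compounds titrated; aggregates sized 1–25 µm scored on a 488 nm laser cytometer.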
HPGD block: HPGD (human) dehydrogenase inhibition; P15428; purified HPGD, NADH fluorescence kinetic, PGE2 substrate; Potency, µM, for inactives: top-dose activity change, negative = inhibition, most hits filed as inhibitors; actives 4.3% (n = 150,000); AID 894; active means well fitted inhibition curve with a large enough effect, not every such curve was filed as active; inconclusive means small, poorly fitted or top-dose-only effect, or another doubt; inactive means no such curve, though single readings can be large or run the other way; further: on the % scale 0 is the no-effect control and ±100 the full control effect
Target sequence (P15428 whole entry, looked up): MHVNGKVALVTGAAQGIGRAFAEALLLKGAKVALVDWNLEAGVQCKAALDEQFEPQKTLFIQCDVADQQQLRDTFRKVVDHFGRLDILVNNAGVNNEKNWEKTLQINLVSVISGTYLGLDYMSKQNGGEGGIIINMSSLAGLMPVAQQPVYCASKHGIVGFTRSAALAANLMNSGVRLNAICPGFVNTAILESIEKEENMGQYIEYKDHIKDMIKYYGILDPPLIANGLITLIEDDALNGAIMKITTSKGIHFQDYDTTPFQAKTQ
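20 nM HPGD preincubated 15 min at room temperature with compound in 50 mM Tris-HCl pH 8, 0.01% Tween 20. Started with 1 mM NAD+ and 30 uM prostaglandin E2; NADH fluorescence (360/450 nm) read 5 times over 30-s intervals, last minus first.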
KinaseGlo FLuc: Kinase-Glo luciferase inhibition (counter-screen) | Q27757 | Kinase-Glo luciferase, ATP luminescence, 8 min | Potency, µM (series often up to 38.3 µM), without a hit: at the highest dose activity change, negative = inhibition, actives largely listed as inhibitors | actives 0.28% (n = 200,000); further: on the % scale 0 is the no-effect control and ±100 the full control effect; nearly all actives have a fitted effect of over 60% in size
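Compound is pinned into ATP-containing buffer (10 uM ATP, imidazole pH 7.2, 7 mM MgCl2). Kinase-Glo luciferase reagent is then added. Light output is recorded following an 8-min room-temperature incubation.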
Active calls of the source: *; [ ] = another dose, or the depositor's remark. Unless noted, the call rests on the fitted dose curve; in most records, active means well fitted curve in the direction sought with a large enough effect; inconclusive means small, poorly fitted or top-dose-only effect, or another doubt; inactive means no such curve, though single readings can be large; an effect the other way counts as inactive or inconclusive. Potency means the concentration at half of the fitted maximal effect.

For Cc1cc2n(n1)C(c1ccc3c(c1)OCO3)Nc1c(C)cccc1-2 (stereo not given) the results were ALDH1A1 inh inconclusive, HTT cytoprotect -22.7%[10 µM], LMNA splice mod -0.6%, HttQ103 aggreg -7.6%, HPGD block inconclusive and KinaseGlo FLuc 0.2%.
`CCOC(=O)c1ccc(N2C(=O)CC(NC3CCN(C(=O)c4ccc(F)cc4)CC3)C2=O)cc1` (stereo not given) gave ALDH1A1 inh 14.1µM*, HTT cytoprotect -1.4%[0.074 µM], LMNA splice mod -3.6%, HttQ103 aggreg -12.9%, HPGD block -7.2% and KinaseGlo FLuc -1.2%.
Screening O=C(O)CC(CC(=O)Nc1ccc(Oc2ccccc2)cc1)c1ccccc1 (stereo not given) returned ALDH1A1 inh 3.6%, HTT cytoprotect 7.6%[10 µM], LMNA splice mod 11.2%[46 µM] and HttQ103 aggreg 6.6%[9.22 µM].
Screening O=C1CCCN1c1ccc(CNS(=O)(=O)c2ccc(F)cc2)cc1 returned ALDH1A1 inh -9.0%, HTT cytoprotect 17.2%, LMNA splice mod -1.8%, HttQ103 aggreg -5.0%, HPGD block -20.6% and KinaseGlo FLuc 4.0%.
`Cc1nnc(SCC(=O)c2cc(C)n(-c3ccc4c(c3)OCO4)c2C)s1` gave ALDH1A1 inh inconclusive, HTT cytoprotect 7.6%[10 µM], LMNA splice mod inconclusive and HttQ103 aggreg inconclusive.
For O=[N+]([O-])c1ccc(S(=O)(=O)N2CCSC2c2ccco2)cc1 (stereo not given) the results were ALDH1A1 inh 3.98µM*, HTT cytoprotect 11.8%[10 µM], LMNA splice mod inconclusive and HttQ103 aggreg -3.6%[9.22 µM].
`S=c1[nH]nc(COc2ccccc2)n1C1CCCCC1` gave ALDH1A1 inh inconclusive, HTT cytoprotect -7.5%, LMNA splice mod 3.4%, HttQ103 aggreg 4.8%, HPGD block 22.4µM* and KinaseGlo FLuc 2.8%.
Screening COC(=O)c1ccc(C)c(NC(=O)CCc2ccc(OC)cc2)c1 returned ALDH1A1 inh 20µM*, HTT cytoprotect 12.1%[1.9 µM], LMNA splice mod -2.7%, HttQ103 aggreg -7.7%, HPGD block -27.1% and KinaseGlo FLuc 5.4%.
Screening COCCn1c(C)cc(C2=NNC(=Nc3ccccc3F)SC2)c1C returned ALDH1A1 inh 17.8µM*, HTT cytoprotect -45.1%, LMNA splice mod -1.4%, HttQ103 aggreg 11.8%, HPGD block -23.4% and KinaseGlo FLuc -15.2%.
For CCOC(=O)c1ccc(NC(=O)CC2OCCN(CC)C2=O)cc1 (stereo not given) the results were ALDH1A1 inh 1.78µM*, HTT cytoprotect -24.7%, LMNA splice mod -12.4%, HttQ103 aggreg -6.1%, HPGD block -5.0% and KinaseGlo FLuc -0.8%.
`COc1ccc(NC(=O)CN2CCOCC2)cc1` gave ALDH1A1 inh inconclusive, HTT cytoprotect 3.5%, LMNA splice mod 0.3%, HttQ103 aggreg -1.1%, HPGD block -13.4% and KinaseGlo FLuc -5.3%.
`CC(C)(C)c1ccc(/C=N/Nc2ccc(C(=O)O)cc2)cc1` gave ALDH1A1 inh 3.6%, HTT cytoprotect 2.8%[10 µM], LMNA splice mod 24.8%, HttQ103 aggreg 10.2%, HPGD block 14.1µM* and KinaseGlo FLuc 0.0%.
O=C1c2ccccc2-c2nnc(-c3ccccc3)cc21 was read as ALDH1A1 inh -5.7%, HTT cytoprotect -62.9%, LMNA splice mod 1.1%[0.0737 µM], HttQ103 aggreg 5.5%, HPGD block -4.3% and KinaseGlo FLuc 7.94µM*.
For COc1cc(CNCCN(C)C)c(Br)cc1OCC(=O)NCc1ccccc1 the results were ALDH1A1 inh 10.7%, LMNA splice mod inconclusive, HttQ103 aggreg inconclusive, HPGD block -8.8% and KinaseGlo FLuc -0.6%.
For Cn1c(=O)c2c(ncn2CC(=O)OCC(=O)Nc2ccc(Cl)cc2Cl)n(C)c1=O the results were ALDH1A1 inh 6.2%, HTT cytoprotect -6.1%[10 µM], LMNA splice mod 4.2%, HttQ103 aggreg 6.9%, HPGD block -12.2% and KinaseGlo FLuc -1.4%.
Screening CCN(C(=O)c1ccccc1)c1ccc([N+](=O)[O-])cc1 returned ALDH1A1 inh 5.01µM*, LMNA splice mod 5.9%, HttQ103 aggreg -7.9%, HPGD block -5.3% and KinaseGlo FLuc -4.5%.
`CC(C)n1cc(C(=O)c2cc(Br)ccc2O)cc(C#N)c1=O` gave ALDH1A1 inh inconclusive, HTT cytoprotect -18.0%, LMNA splice mod inconclusive, HttQ103 aggreg inconclusive, HPGD block -13.6% and KinaseGlo FLuc -5.6%.
`Cc1ccc(S(=O)(=O)/N=C(\CN2CCCCC2)N2CCOCC2)cc1` gave ALDH1A1 inh 11.2µM*, HTT cytoprotect -9.1%, LMNA splice mod 16.0%, HttQ103 aggreg 21.3%, HPGD block -4.2% and KinaseGlo FLuc -0.1%.
Screening COc1cc(OC)cc(C(=O)n2nc(C)cc2C)c1 returned ALDH1A1 inh -6.4%, HTT cytoprotect 17.9%[10 µM], LMNA splice mod -11.1%, HttQ103 aggreg -0.6%, HPGD block -9.6% and KinaseGlo FLuc 1.3%.
`CNC(=O)COC(=O)c1c2c(nc3ccccc13)CCC2` gave ALDH1A1 inh inconclusive, HTT cytoprotect 18.0%[10 µM] and HttQ103 aggreg -14.2%[9.22 µM].
Screening CC1CCC(NC(=O)Cn2ncc3ccccc32)CC1 (stereo not given) returned ALDH1A1 inh 12.6%, HTT cytoprotect -8.8%, LMNA splice mod -2.1%, HttQ103 aggreg -17.7%, HPGD block -0.2% and KinaseGlo FLuc 0.8%.
Screening [C-]#[N+]/C(C#N)=C\c1cc(C(C)(C)C)c(O)c(C(C)(C)C)c1 returned ALDH1A1 inh -10.6%, HTT cytoprotect -216.7%, HPGD block -23.3% and KinaseGlo FLuc 1.8%.
Screening O=[N+]([O-])c1cc(/C=N/n2cnnc2)ccc1N1CCCC1 returned ALDH1A1 inh 1µM*, HTT cytoprotect -23.0%, LMNA splice mod inconclusive, HttQ103 aggreg -18.8% and KinaseGlo FLuc -0.8%.
`CCN=c1scc(-c2ccc(F)cc2)n1/N=C/c1ccccn1` gave ALDH1A1 inh inconclusive, HTT cytoprotect -79.6%, LMNA splice mod inconclusive, HttQ103 aggreg inconclusive and KinaseGlo FLuc 2.2%.
O=C1NCN(c2ccccc2)C12CCN(c1nnnn1-c1ccccc1)CC2 was read as ALDH1A1 inh 22.4µM*, HTT cytoprotect 13.1%, LMNA splice mod -10.2%, HttQ103 aggreg -0.8%[9.22 µM], HPGD block -5.7% and KinaseGlo FLuc 0.6%.
`COc1ccc(Cl)cc1NC(=O)C(OC)c1ccccc1` (stereo not given) gave ALDH1A1 inh 1.58µM*, HTT cytoprotect 0.8%[10 µM], HttQ103 aggreg 2.4%[9.22 µM] and KinaseGlo FLuc 3.3%.
